Screening results from PubChem BioAssay.
Shown are actives, neighbours in structure and some others; about 10% of the full set was active somewhere.
VP16 counter: counter-screen for ROR gamma inhibitors: Gal4-VP16 reporter; hit rate 3.5% among 310,000; AID 2546; Potency, µM (titrated, usually from 53.6 µM), without a hit: at the highest dose activity, negative = inhibition, most hits filed as inhibitors; Drosophila S2 Gal4-VP16 UAS-luciferase, luminescence, 20 h;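 further: Gal4-VP16 expression switched on by copper sulfate through the metallothionein promoter; on the % scale 0 is the no-effect control and ±100 the full control effect; nearly all actives have a fitted effect of over 50% in size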
MCF10A rereplic: inducers of DNA re-replication in MCF 10A breast cells | MCF 10A DNA re-replication, Hoechst nuclear intensity, 48 h | Potency, µM (highest dose often 46.1 µM), for the others: top-dose activity, positive = re-replication, most hits filed as activators | hit rate 2.9% among 350,000 | AID 624296; further: % of control where 0% means no effect; nearly all actives have a fitted effect of over 50% in size
KB-3-1 tox: KB-3-1 parental cell cytotoxicity. hit rate 1.4% among 400,000. Potency, µM (titrated, usually from 46.1 µM), hits mostly cytotoxic. KB-3-1 viability, CellTiter-Glo ATP luminescence, 72 h; further: on the % scale 0 is the no-effect control and ±100 the full control effect; nearly all actives have a fitted effect of over 60% in size
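72 h, 37 °C compound treatment of KB-3-1 parental cells; CellTiter-Glo added, 10 min, luminescence read. Data corrected against DMSO-only plates and normalized before curve fitting.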
RORgamma inh: blocks mouse ROR gamma transcriptional activity | P51450 | Potency, µM (titrated, usually from 53.6 µM), for the others: top-dose activity change, negative = inhibition, actives largely listed as inhibitors | AID 2551 | hit rate 5.4% among 310,000 | Drosophila S2 Gal4-RORgamma UAS-luciferase reporter, 20 h; further: on the % scale 0 is the no-effect control and ±100 the full control effect; nearly all actives have a fitted effect of over 60% in size
Target sequence (P51450 whole entry, looked up, the tested form may be a part): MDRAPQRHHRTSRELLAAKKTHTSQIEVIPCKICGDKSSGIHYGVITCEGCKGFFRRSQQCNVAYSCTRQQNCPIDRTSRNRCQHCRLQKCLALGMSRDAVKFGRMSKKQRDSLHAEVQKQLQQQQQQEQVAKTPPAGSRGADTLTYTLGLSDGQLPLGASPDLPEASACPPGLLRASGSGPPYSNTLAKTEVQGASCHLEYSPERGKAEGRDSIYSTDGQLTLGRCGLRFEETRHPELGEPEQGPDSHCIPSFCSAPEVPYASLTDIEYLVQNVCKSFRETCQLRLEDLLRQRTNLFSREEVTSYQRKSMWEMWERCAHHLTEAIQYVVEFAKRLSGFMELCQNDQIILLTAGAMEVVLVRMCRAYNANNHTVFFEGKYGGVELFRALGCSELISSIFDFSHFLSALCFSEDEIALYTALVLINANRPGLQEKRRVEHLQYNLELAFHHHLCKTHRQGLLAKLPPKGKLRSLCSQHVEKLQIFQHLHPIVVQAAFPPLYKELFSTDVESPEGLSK
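Compounds are pin-transferred onto Drosophila Schneider cells expressing a copper-inducible Gal4–ROR gamma transactivation domain fusion. After 1 hr, copper sulfate is added to 700 uM final; luciferase is read 20 hr later.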
SW480 rerep: inducers of DNA re-replication in SW480 colon cancer cells | SW480 DNA re-replication, Hoechst DNA content imaging, 48 h | Potency, µM (series often up to 46.1 µM), for the others: top-dose re-replication activation, hits mostly activators | hit rate 1.8% among 340,000; further: % of control where 0% means no effect; nearly all actives have a fitted effect of over 55% in size
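First, 250 cells per well were seeded. Next, compound or vehicle (23 nL) was pinned in, plates sat 48 hr at 37 C. Finally Hoechst was added for 40 min before fluorescence scanning.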
KB-V1 cytotox: kills drug-selected multidrug resistant KB-V1 cells. KB-V1 MDR cells viability, CellTiter-Glo, 72 h. Potency, µM (doses to about 46.1 µM), hits mostly cytotoxic. hit rate 3.4% among 400,000. AID 1347076; further: on the % scale 0 is the no-effect control and ±100 the full control effect; nearly all actives have a fitted effect of over 60% in size
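Compound-treated KB-V1 multidrug-resistant cells, 72 h, 37 degrees C; viability by CellTiter-Glo. Fitted qHTS curves give the values.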
The depositor's hits bear a star; [ ] = dose if it differs, or a comment. The call rests on the fitted dose curve; in most records, active means well fitted curve in the direction sought with a large enough effect; inconclusive means small, poorly fitted or top-dose-only effect, or another doubt; inactive means no such curve, though single readings can be large; an effect the other way counts as inactive or inconclusive. Potency means the concentration at half of the fitted maximal effect.

`Cn1c(=O)c(-c2ccc(Cl)cc2)nc2cnc(Oc3cccc(Cl)c3)nc21` gave VP16 counter -8% and RORgamma inh -2%.
CC1CCN(C(=O)Cn2c(=O)oc3cc(S(=O)(=O)N4CCCCC4)ccc32)CC1 was read as VP16 counter 2%, MCF10A rereplic 0%, KB-3-1 tox inactive, RORgamma inh -3%, SW480 rerep -7% and KB-V1 cytotox inactive.
For CCOC(=O)Oc1c(OC)cc(C(=O)O[C@H]2C[C@H]3CN4CCc5c([nH]c6cc(OC)ccc56)[C@@H]4C[C@H]3[C@@H](C(=O)OC)[C@@H]2OC)cc1OC the results were VP16 counter -5%[17 µM], MCF10A rereplic 16%[20.6 µM], RORgamma inh 1%[2.98 µM] and SW480 rerep inconclusive.
CCc1ccc(-c2cc(C(=O)N/N=C/c3c[nH]c4ccccc34)[nH]n2)cc1 was read as VP16 counter 13µM*, MCF10A rereplic 21µM*, KB-3-1 tox inconclusive, RORgamma inh 11µM*, SW480 rerep 6.5µM* and KB-V1 cytotox inconclusive.
For CC(=O)OC[C@H]1O[C@@H](Oc2cc3ccc(=O)oc3cc2OC(C)=O)[C@H](OC(C)=O)[C@@H](OC(C)=O)[C@@H]1OC(C)=O the results were MCF10A rereplic -65%, KB-3-1 tox inactive, SW480 rerep 21µM* and KB-V1 cytotox inactive.
`Cc1ccc(S(=O)(=O)CCC(=O)c2cccc([N+](=O)[O-])c2)cc1` gave VP16 counter 5µM*, MCF10A rereplic 3.7µM*, KB-3-1 tox inactive, RORgamma inh 4µM*, SW480 rerep 2% and KB-V1 cytotox inactive.
CC1(O)CC(c2ccc(Cl)cc2)=NN1C(=O)c1ccc(Cl)cc1 (centres undefined) was read as VP16 counter inconclusive, MCF10A rereplic 12µM*, KB-3-1 tox inactive, RORgamma inh inconclusive, SW480 rerep inconclusive and KB-V1 cytotox inconclusive.
Screening c1ccc(CNc2ccc(CNc3ncn[nH]3)cc2)cc1 returned VP16 counter 20%, MCF10A rereplic 0%, KB-3-1 tox inactive, RORgamma inh -15%, SW480 rerep -13% and KB-V1 cytotox inactive.
Screening COCCCn1c(C(=O)NCCN2CCOCC2)cc2c(=O)n3cccc(C)c3nc21 returned VP16 counter 1%, MCF10A rereplic inconclusive, KB-3-1 tox inconclusive, RORgamma inh -11%, SW480 rerep inconclusive and KB-V1 cytotox inconclusive.
For CCc1noc(C)c1C(=O)N1CCN(S(=O)(=O)c2cc(C)ccc2C)CC1 the results were VP16 counter 12%, MCF10A rereplic -3%, RORgamma inh 10% and SW480 rerep inconclusive.
Screening Cc1cc(/C=N/NC(=O)c2ccncc2)c(C)n1-c1ccccc1 returned VP16 counter inconclusive, MCF10A rereplic 2%, KB-3-1 tox inactive, RORgamma inh 10µM*, SW480 rerep -1% and KB-V1 cytotox inactive.
`Cc1ccc(C(=O)c2sc3nc4c(cc3c2N)CCC4)cc1` gave VP16 counter inconclusive, MCF10A rereplic 6%, KB-3-1 tox inactive, RORgamma inh 14%, SW480 rerep -7% and KB-V1 cytotox inactive.
CCOC(=O)N1N=C(CC)CC1(O)C(F)(F)F (centres undefined) was read as VP16 counter 3%, MCF10A rereplic 17%, KB-3-1 tox inactive, RORgamma inh -43%, SW480 rerep -3% and KB-V1 cytotox inconclusive.
O=C(Nc1cc(=O)c2ccccc2o1)N1CCOCC1 was read as VP16 counter -3%, MCF10A rereplic inconclusive, KB-3-1 tox inactive, RORgamma inh 21%, SW480 rerep 0% and KB-V1 cytotox inconclusive.
`COc1ccc(OC)c(NC(=O)C2CCN(S(=O)(=O)c3ccc4c(c3)CCCC(=O)N4)CC2)c1` gave KB-3-1 tox inactive and KB-V1 cytotox inactive.
Screening CN(C)c1ccc(CC(=O)N2CCCCC2c2cc(C(=O)Nc3ccccc3)no2)cc1 (centres undefined) returned KB-3-1 tox inactive and KB-V1 cytotox inactive.
`O=C(O)c1ccc(N/N=C/c2ccc(OC(=O)c3ccccc3Cl)cc2)cc1` gave VP16 counter 0.32µM*, MCF10A rereplic -1%, KB-3-1 tox inactive, RORgamma inh 0.4µM*, SW480 rerep -5% and KB-V1 cytotox inactive.
Screening COc1cc2sc3cc(NCc4ccc5c(c4)OCO5)ccc3c(=O)c2cc1OC returned MCF10A rereplic 22%, KB-3-1 tox inactive, SW480 rerep inconclusive and KB-V1 cytotox inactive.
For Cc1cnc(NC(=O)c2cccc(S(=O)(=O)N3CC(C)OC(C)C3)c2)s1 (centres undefined) the results were VP16 counter -1%, MCF10A rereplic 5%, KB-3-1 tox inconclusive, RORgamma inh 22%, SW480 rerep -3% and KB-V1 cytotox 16µM*.
`O=C(CCN1C(=O)/C(=C/c2ccccc2Cl)SC1=S)Nc1cccnc1` gave VP16 counter inconclusive, MCF10A rereplic -1%, KB-3-1 tox inactive, RORgamma inh 35%, SW480 rerep 3% and KB-V1 cytotox inactive.
`CCC(C)c1ccc(OCC(=O)NNC(=O)C2CCCCC2)cc1` (centres undefined) gave VP16 counter -3%, MCF10A rereplic 26%, KB-3-1 tox inactive, RORgamma inh 17%, SW480 rerep -6% and KB-V1 cytotox inactive.
Screening Cc1ccc(C(C)C)cc1NC(=O)Nc1ccc([N+](=O)[O-])cc1 returned VP16 counter 13µM*, MCF10A rereplic inconclusive, KB-3-1 tox inconclusive, RORgamma inh 35µM*, SW480 rerep -6% and KB-V1 cytotox inactive.
Cc1cc(Br)ccc1NC(=O)c1sc2ncnc(N3CCN(c4ccccn4)CC3)c2c1C was read as VP16 counter -5%, MCF10A rereplic 7.3µM*, KB-3-1 tox 6.5µM*, RORgamma inh 19%, SW480 rerep 15µM* and KB-V1 cytotox inconclusive.
For CCCCN(CC)Cc1ccc(CNC(=O)Nc2ccc(F)cc2)o1 the results were VP16 counter -1%, MCF10A rereplic 19%, KB-3-1 tox inactive, RORgamma inh -5%, SW480 rerep 0% and KB-V1 cytotox inactive.
For Clc1cccc(/C(Cc2nc3ccccc3[nH]2)=N\Nc2ccccc2)c1 the results were VP16 counter inconclusive, MCF10A rereplic inconclusive, KB-3-1 tox inactive, RORgamma inh 35µM*, SW480 rerep inconclusive and KB-V1 cytotox inactive.
`CC(C)(C)C(=O)NC(=S)NCc1ccccc1` gave VP16 counter inconclusive, MCF10A rereplic -35%, KB-3-1 tox inactive, RORgamma inh 7.1µM*, SW480 rerep -90% and KB-V1 cytotox inconclusive.
